Laboratory results reported in PubChem BioAssay.

Each molecule was assayed against PEG-3 (UniProt Q6IN02) (assay: inhibition of PEG-3 promoter-driven reporter – cell-based, HeLa, luciferase, CREF/GAPDH counter-screen panel, dose response (AID 624167)). Conditions: CREF/GAPDH counter-screens; HeLa PEG-Prom luciferase reporter, overnight, run 1, dose range 1, at 100 µM (top of the series) unless noted.
Sequence of PEG-3 (Q6IN02 whole entry, looked up): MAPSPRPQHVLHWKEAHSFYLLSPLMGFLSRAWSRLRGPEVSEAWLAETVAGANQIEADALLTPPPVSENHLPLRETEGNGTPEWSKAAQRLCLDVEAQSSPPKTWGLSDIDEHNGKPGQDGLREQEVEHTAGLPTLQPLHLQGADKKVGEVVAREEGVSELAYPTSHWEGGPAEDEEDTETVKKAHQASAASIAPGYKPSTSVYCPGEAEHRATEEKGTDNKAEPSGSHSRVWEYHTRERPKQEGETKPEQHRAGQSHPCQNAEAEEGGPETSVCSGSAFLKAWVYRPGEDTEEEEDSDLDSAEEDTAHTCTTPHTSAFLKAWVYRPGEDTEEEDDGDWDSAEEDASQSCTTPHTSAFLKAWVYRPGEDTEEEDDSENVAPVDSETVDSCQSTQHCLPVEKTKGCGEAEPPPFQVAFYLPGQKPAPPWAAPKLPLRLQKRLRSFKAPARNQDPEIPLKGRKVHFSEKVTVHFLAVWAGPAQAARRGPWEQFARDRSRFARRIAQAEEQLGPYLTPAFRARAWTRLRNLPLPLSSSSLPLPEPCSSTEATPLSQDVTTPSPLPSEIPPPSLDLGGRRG

First: CN(Cc1ccccc1F)C(=O)C(Cc1ccccc1)NC(=O)c1ccccc1 (stereo not given)
Second: CCOc1ccc2nc(N(CCCN(C)C)C(=O)c3ccc(C(=O)c4ccccc4)cc3)sc2c1
The inhibition of the first is lower: 98.9% for the first, 102% for the second.

First: COc1ccc(CN(C)C(=O)c2cc(-c3ccc(C)cc3C)nc3ccccc23)c(OC)c1OC
Second: CCCCNc1c(-c2cccc(Sc3ccc(OC)cc3)c2)nc2ccccn12
The inhibition of the first is higher: 102% for the first, 94.7% for the second.

Going from `CN(O)C(=S)c1ccccc1` to `CCn1cc(CN2CCC(C(=O)Nc3cccc(-c4cccc(Cl)c4)c3)CC2)cn1`, the inhibition rises from 27% to 99.1%.

What follows are molecules tested against PEG-3 (UniProt Q6IN02) in the same assay as above. Conditions: CREF/GAPDH counter-screens; HeLa PEG-Prom luciferase reporter, overnight, run 2, dose range 1, at 100 µM (top of the series) unless noted.

`c1ccc(C(=NNc2nc3ccccc3s2)c2ccccn2)cc1` and `COc1ccc2c(c1)c(=Cc1ccc(N(C)C)cc1)c1cc(-c3ccccc3)[n+](C)n12` are the same in inhibition: 102% for the first, 102% for the second.

First: CCN1CCN(c2nc(Nc3cc(OC)ccc3OC)nc(Nc3cc(OC)ccc3OC)n2)CC1
Second: Cc1ccc(C)c(S(=O)(=O)N2CCN(c3ncnc4sccc34)CC2)c1
The inhibition of the first is lower: 53.1% for the first, 91.3% for the second.

Going from `CNC(=O)c1ccsc1NC(=O)c1ccc(S(=O)(=O)N2CCc3ccccc32)cc1` to `CN1OC[C@@H]2CN(S(=O)(=O)c3cccc(C(F)(F)F)c3)[C@H](c3ccc(-c4cc5ccccc5o4)cc3)C[C@@H]21`, the inhibition rises from 63.5% to 73.1%.

First: COc1cccc2c1C(=O)c1c(O)c3c(c(O)c1C2=O)CC(O)(C(C)=NNC(=O)c1ccc(Cl)c(Cl)c1)CC3OC1CC(N)C(O)C(C)O1 (stereo not given)
Second: CCCc1cc(=O)n2[nH]c(C)c(-c3ccc(Cl)cc3)c2n1
The inhibition of the first is higher: 101% for the first, 88.7% for the second.

With `COc1ccc2sc(-c3ccc(S(C)(=O)=O)cc3)c(C#Cc3cncn3C)c2c1` the inhibition was 60.8% [run 2, dose range 1, at 50 µM].
